IDE exosite FP – displaces the probe from the exo-site of human IDE | 17,000 compounds, 6.3% hits | z-score at 20 µM | P14735 | purified IDE, FL-6b probe fluorescence polarization; stronger effect = lower value;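 active means z-score of -3 or lower, meaning strong loss of probe binding signal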;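 further: His-tagged human IDE residues 42-1019 made in E. coli with 30 nM FL-6b probe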
* = called active by the depositor; ! = not active in a repeat. Shown is part of a subset that was picked to be rich in hits.

SMILES	IDE exosite FP
CC(C)(O)C#Cc1ccc([C@H]2[C@@H](CO)N3CCCCN(C(=O)c4cccnc4)C[C@@H]23)cc1	1.1
Cc1cccc(-c2ccc([C@H]3[C@H](CO)N4C(=O)CN(C(=O)c5cnccn5)C[C@@H]34)cc2)c1	-14*
O=C(Cc1ccccc1)N1CC(=O)N2[C@H](C1)[C@H](c1ccc(C#CCc3ccccc3)cc1)[C@@H]2CO	-3.6*
Cc1ccc(-c2ccc([C@@H]3[C@H](CO)N4C(=O)CN(C(=O)NC(C)C)C[C@@H]34)cc2)cc1	-1.4
O=C(CN1CCOCC1)N1CCCCN2[C@@H](CO)[C@@H](c3ccc(/C=C/c4ccccc4)cc3)[C@@H]2C1	-10*
O=C(c1ccc(F)cc1)N1CC(=O)N2[C@H](CO)[C@@H](c3ccc(/C=C/c4ccccc4)cc3)[C@H]2C1	2
CCCC#Cc1ccc([C@H]2[C@@H](CO)N3C(=O)CN(C(=O)Cc4cccnc4)C[C@@H]23)cc1	-0.66
O=C(c1ccc(F)cc1)N1CC(=O)N2[C@H](CO)[C@@H](c3ccc(/C=C/c4ccccc4)cc3)[C@@H]2C1	0.7
O=C(Cc1ccccn1)N1CC(=O)N2[C@@H](CO)[C@H](c3ccc(-c4ccc(F)cc4)cc3)[C@@H]2C1	1.4
Cc1noc(C)c1NC(=O)N1C[C@H](O)COC[C@H]2O[C@@H](CC(=O)N[C@H]3CCN(Cc4ccccc4)C3)CC[C@@H]21	-1.6
O=C(NC1CCCC1)N1CCCCN2[C@H](CO)[C@@H](c3ccc(-c4ccncc4)cc3)[C@H]2C1	4.7
Cc1cccc(-c2ccc([C@H]3[C@H]4CN(C(=O)c5ccc6c(c5)OCO6)CCCCN4[C@H]3CO)cc2)c1	0.02
O=C(c1ccccc1)N1CC(=O)N2[C@H](C1)[C@H](c1ccc(C#Cc3ccccc3)cc1)[C@@H]2CO	-4.3*
CCC(=O)N1CC(=O)N2[C@H](C1)[C@H](c1ccc(C#Cc3cccc(F)c3)cc1)[C@@H]2CO	-8.1*
COC(=O)c1ccc(CN2CC(=O)N3[C@@H](CO)[C@H](c4ccc(-c5cccnc5)cc4)[C@@H]3C2)cc1	-0.38
CN(C)CC#Cc1ccc([C@H]2[C@H]3CN(C(=O)CN(C)C)CCCCN3[C@H]2CO)cc1	4.6
C[C@H](O)C#Cc1ccc([C@@H]2[C@@H](CO)N3CCCCN(CC4CCOCC4)C[C@@H]23)cc1	0.27
COc1ccc(-c2ccc([C@@H]3[C@H](C#N)N(C(=O)NC(C)C)[C@H]3CO)cc2)cc1	0.084
CC(=O)N1CC(=O)N2[C@H](CO)[C@@H](c3ccc(-c4ccccc4)cc3)[C@@H]2C1	0.11
CO[C@@H]1CN(C)C(=O)c2ccc(NS(C)(=O)=O)cc2OC[C@H](C)N(CC2CC2)C[C@@H]1C	0.6
CCC(=O)N1[C@H](CN(C)C(C)=O)[C@@H](c2ccc(-c3ccccc3)cc2)[C@@H]1CO	1.9
O=C(NC1CCCC1)N1CC(=O)N2[C@H](CO)[C@@H](c3ccc(-c4cccnc4)cc3)[C@H]2C1	-1.8
N#C[C@H]1[C@@H](c2ccccc2-c2cccc(F)c2)[C@@H](CO)N1C(=O)C1CC1	0.78
CCC(=O)N1CC(=O)N2[C@H](CO)[C@@H](c3ccc(-c4ccccc4F)cc3)[C@@H]2C1	-5.2*
O=C([C@H]1[C@H](CO)[C@H]2Cn3c(ccc(C4=CCCCC4)c3=O)[C@@H]1N2Cc1nccs1)N1CCCCC1	-0.082
SMILES	IDE exosite FP
COCC(=O)N1CC(=O)N2[C@H](CO)[C@@H](c3ccc(C#Cc4cccc(OC)c4)cc3)[C@@H]2C1	-4.5*
CN1CCN(C(=O)C[C@@H]2CC[C@H]3[C@@H](COC[C@@H](O)CN3C(=O)Nc3ccc4c(c3)OCO4)O2)CC1	-0.22
COCC(=O)N1CC2(CCN(C(=O)c3cccnc3)CC2)c2c([nH]c3cc(OC)ccc23)[C@H]1CO	-0.52
O=C(Nc1ccc(F)cc1)N1CC(=O)N2[C@H](C1)[C@H](c1ccc(C3=CCCC3)cc1)[C@@H]2CO	-0.016
O=C(c1ccc2c(c1)OCO2)N1CC(=O)N2[C@@H](CO)[C@H](c3ccc(C#Cc4ccccc4)cc3)[C@@H]2C1	-4.3*
O=C(C[C@H]1CC[C@H]2NC[C@H](O)COC[C@@H]2O1)NC1Cc2ccccc2C1	-0.58
O=S(=O)(NC[C@@H]1[C@@H](c2ccccc2)[C@@H](CO)N1CC1CC1)c1ccccc1	0.85
CCS(=O)(=O)N1CC2(CN(Cc3ccccc3F)[C@@H](CO)c3[nH]c4cc(OC)ccc4c32)C1	-0.44
COc1ccc(S(=O)(=O)N2C[C@H](O)COC[C@H]3O[C@H](CC(=O)N[C@@H]4CCN(Cc5ccccc5)C4)CC[C@@H]32)cc1	0.52
COCC(=O)N1CCCCN2[C@@H](CO)[C@@H](c3ccc(-c4ccc(C)cc4)cc3)[C@@H]2C1	0.039
C/C=C/c1ccc([C@H]2[C@H](CO)N(C(=O)CC)[C@H]2CN(C)S(C)(=O)=O)cc1	3.2
CCC(=O)N1[C@@H](CO)[C@@H](c2ccc(-c3cccc(F)c3)cc2)[C@@H]1CNC(C)=O	4.6
COc1cccc(NC(=O)N[C@@H]2C=C[C@@H](CC(=O)NCc3ccncn3)O[C@@H]2CO)c1	1.7
COc1ccccc1-c1ccc([C@H]2[C@@H](CO)N[C@@H]2CNC(=O)C2CCCC2)cc1	-11*
CS(=O)(=O)N1[C@@H](CO)[C@@H](c2ccccc2)C12CN(Cc1cc(F)ccc1F)C2	-0.12
OC[C@@H]1[C@H](c2ccc(Br)cc2)[C@H]2CNCCCCN12	0.53
O=C(Nc1ccc2c(c1)OCO2)N1[C@@H]2CNC[C@H]1C2c1ccc(/C=C/c2ccccc2)cc1 (some centres not stated)	-1.5
Cc1cccc(S(=O)(=O)N2CCCCN3[C@H](CO)[C@H](c4ccc(C#CC5CC5)cc4)[C@H]3C2)c1	1.5
O=C(c1ccccn1)N1CC(=O)N2[C@@H](CO)[C@H](c3ccc(C#CCc4ccccc4)cc3)[C@@H]2C1	-1.1
OC[C@H]1[C@H](c2ccc(C#CC3(O)CCCC3)cc2)[C@@H]2CN(Cc3cccnc3)CCCCN12	-0.38
O=C(CN1CCOCC1)N1CCCCN2[C@H](C1)[C@@H](c1ccc(C#Cc3ccccc3)cc1)[C@@H]2CO	-6.6*
COCC#Cc1ccc([C@@H]2[C@@H](CO)N3CCCCN(C(=O)NC4CCCC4)C[C@@H]23)cc1	-1
C[C@H](NC(=O)C[C@@H]1C[C@@H]2c3cc(NS(=O)(=O)c4ccc(F)cc4)ccc3O[C@@H]2[C@H](CO)O1)c1ccccc1	-1.3
COc1ccc(-c2ccc(C3[C@H]4CNC[C@@H]3N4S(=O)(=O)c3cn(C)cn3)cc2)cc1 (some centres not stated)	-0.26
CC(C)NC(=O)N1[C@@H](C#N)[C@H](c2ccc(C#CC3CCCCC3)cc2)[C@@H]1CO	4.1
COc1ccc2c3c([nH]c2c1)[C@H](CO)N(Cc1ccccn1)CC31CN(C(=O)CC2CC2)C1	-0.017
CC(C)NC(=O)N[C@H]1CC[C@@H](CC(=O)NCCCN(C)C)O[C@H]1CO	-0.15
C[C@H](O)C#Cc1ccc([C@@H]2[C@@H](CO)N3CCCCN(C(=O)c4ccncc4)C[C@H]23)cc1	2.4
CO[C@H]1CC[C@@H]2CCN(C)C(=O)[C@H](C)CN(C)C(=O)c3cc(C#N)ccc3OC[C@H]1O2	0.31

Assay outcomes: PubChem BioAssay, Broad Institute
